{
  "source": "PubChem BioAssay AID1878",
  "about": "(Sanford-Burnham Center for Chemical Genomics, 2009)",
  "note": "The whole screen tested about 1,000 compounds, of which about 200 (20%) were called active. A selection follows. Measured potencies and affinities stand elsewhere. A number with no mark means an inactive call. Rule as the data show it: active = inhibition above about 55%; inactive = the rest.",
  "data": [
    {"molecular_target": "Dual specificity protein phosphatase 3 (Homo sapiens) (UniProt P51452)", "sequence (P51452 whole entry, looked up)": "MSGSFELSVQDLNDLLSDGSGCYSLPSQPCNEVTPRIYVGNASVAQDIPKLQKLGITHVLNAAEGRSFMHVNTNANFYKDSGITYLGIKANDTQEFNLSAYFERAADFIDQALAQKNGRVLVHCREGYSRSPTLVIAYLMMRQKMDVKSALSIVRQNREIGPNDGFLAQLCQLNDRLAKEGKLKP", "assay": "VHR1 phosphatase inhibitors, biochemical (AID 1878)", "conditions": "recombinant VHR phosphatase, fluorogenic substrate; at 13.3 µM; active compounds read high", "values": [
      {"smiles": "O=C(CSc1nc2ccccc2n1CCc1ccccc1)c1ccc(O)c(O)c1", "inhibition": "98.7% (active)"},
      {"smiles": "CC1(C)CC(NC(=O)C(c2ccccc2)c2ccccc2)CC(C)(C)N1", "inhibition": "24%"},
      {"smiles": "COc1cccc(-c2nc(CS(=O)(=O)CC(=O)NCCCN3CC(C)CC(C)C3)c(C)o2)c1", "note": "(stereo not drawn)", "inhibition": "-0.7%"},
      {"smiles": "COCCNC(=O)Cn1nc(-c2ccc(C)cc2)c2ccccc2c1=O", "inhibition": "2.6%"},
      {"smiles": "CCOc1ccccc1CN1CCC(n2nccc2NC(=O)C2CCCC2)CC1", "inhibition": "-19.2%"},
      {"smiles": "Cc1cc(=O)oc2cc(OC(C)C(=O)NCCc3ccc(S(N)(=O)=O)cc3)ccc12", "note": "(stereo not drawn)", "inhibition": "-4.7%"},
      {"smiles": "CCOc1ccccc1NC(=O)c1cc(-c2ccncc2)nc2c(Cl)cccc12", "inhibition": "34.3%"},
      {"smiles": "CCOCCn1cnc2sc(C(=O)NCCCN3CCOCC3)c(C)c2c1=O", "inhibition": "9.7%"},
      {"smiles": "Cc1cccc(-n2c(N)c(C(=O)N3CCN(C)CC3)sc2=S)c1", "inhibition": "36.6%"},
      {"smiles": "COc1ccc(/C=C2\\SC(=S)N(CCC(=O)Nc3cccc(C(=O)O)c3)C2=O)cc1", "inhibition": "86.4% (active)"},
      {"smiles": "CCOC(=O)c1c(C)n(CCOc2ccccc2)c2ccc(O)cc12", "inhibition": "14.4%"},
      {"smiles": "O=C(NN1C(=O)C2C(C1=O)C1C=CC2C12CC2)c1ccccc1", "note": "(stereo not drawn)", "inhibition": "3.2%"},
      {"smiles": "Cc1c(C)c2cc(Cl)c(OCC(=O)NC3CC(C)(C)NC(C)(C)C3)cc2oc1=O", "inhibition": "-11.9%"},
      {"smiles": "CC(C)[C@H](NC(=O)c1ccco1)C(=O)NCc1ccccc1", "inhibition": "6%"},
      {"smiles": "NC(=S)N/N=C/c1ccc2cccc(OCc3ccccc3)c2n1", "inhibition": "9.9%"},
      {"smiles": "CCOC(=O)c1sc2ncnc(Nc3cccc(C(=O)O)c3)c2c1C", "inhibition": "-6.2%"},
      {"smiles": "CCn1c2ccccc2c2n[nH]c(=S)nc21", "inhibition": "-2.6%"},
      {"smiles": "CC(C)N(C)Cc1nnnn1CC(=O)N(C)Cc1ccc(F)cc1", "inhibition": "0.7%"},
      {"smiles": "Cc1ccc(NC(=O)C(=O)NCc2ccc(/C=N/NC(=O)c3c(C)nc4ccccn34)o2)cc1", "inhibition": "18.4%"},
      {"smiles": "CC1CCN(CCCNC(=O)C2CC(=O)N(CCc3ccccc3)C2)CC1", "note": "(stereo not drawn)", "inhibition": "-14.3%"},
      {"smiles": "CCc1ccc(-c2cc(C(=O)NN3CCOCC3)c3ccccc3n2)s1", "inhibition": "-11.9%"},
      {"smiles": "O=C(NCCN1CCCCC1)Nc1ccccc1F", "inhibition": "18.4%"},
      {"smiles": "CCC1C(=O)C(C)(C)C(=O)OC1c1ccc([N+](=O)[O-])cc1", "note": "(stereo not drawn)", "inhibition": "-5.8%"},
      {"smiles": "Cc1cccc(C(=O)NCCCn2ccnc2)c1C", "inhibition": "-6.9%"},
      {"smiles": "Cc1cccc(CC(=O)Nc2cccnc2)c1", "inhibition": "-5.3%"},
      {"smiles": "COc1ccc(-n2nc(C(=O)Nc3ccc(OC)c(OC)c3)c3c4ccccc4n(C)c3c2=O)cc1", "inhibition": "94.9% (active)"},
      {"smiles": "Cn1c(=O)c2c(ncn2CCOc2ccc(F)cc2)n(C)c1=O", "inhibition": "-6.4%"},
      {"smiles": "CCOc1ccc(C(=S)N2CCCC2)c(OCC)c1", "inhibition": "-7.2%"}
    ]}
  ]
}
